According to PubChem BioAssay AID1240 (Sanford-Burnham Center for Chemical Genomics, 2008):
Screen size: about 50,000 compounds; about 800 (1.6%) showed an effect of 50% or more. Only a selection was taken, and strong results are over-represented in it overall.

The compounds below were run against Bcl-2-like protein 10 (Homo sapiens) (UniProt Q9HD36) (assay: Phenotype converters, Bcl-B/TR3 peptide binding displacement, primary biochemical FP (AID 1240;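 note: 0% = Bcl-B with tracer peptide and DMSO and 100% = tracer peptide lacking Bcl-B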)). Conditions: GST-Bcl-B / FITC-TR3 peptide fluorescence polarization; stronger effect = higher value; compound at 3.75 mg/L.
Chain of Bcl-2-like protein 10 (Homo sapiens) (Q9HD36 whole entry, looked up): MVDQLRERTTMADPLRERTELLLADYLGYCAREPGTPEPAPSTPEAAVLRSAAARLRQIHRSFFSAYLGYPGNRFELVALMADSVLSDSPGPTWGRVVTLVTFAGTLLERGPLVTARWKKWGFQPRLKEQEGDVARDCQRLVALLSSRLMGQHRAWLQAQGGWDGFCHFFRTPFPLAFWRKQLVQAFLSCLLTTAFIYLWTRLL

| SMILES | displacement [%] |
| --- | --- |
| Cc1c(-c2nc(-c3ccncc3)no2)cccc1[N+](=O)[O-] | 0.7 |
| O=c1nc(/C=C/c2cc3c(cc2[N+](=O)[O-])OCO3)cc(C(F)(F)F)[nH]1 | 30.4 |
| Cc1ccccc1N1C(=O)c2ccc(C(=O)O)cc2C1=O | -3.3 |
| O=C(N/N=C/c1cccs1)C1CC(=O)N(c2ccccc2)C1 (stereo not given) | 25 |
| Cc1ccc(C(=O)/C=C/c2ccc(-c3ccc(Cl)cc3)o2)cc1 | 17.9 |
| O=C(Cn1c2ccccc2c(=O)c2ccccc21)N/N=C/c1cc([N+](=O)[O-])ccc1N1CCCCC1 | -6.8 |
| Cc1ccc(/C=C/C(=O)c2c3c(c(C)[nH]c2=O)CCCC3)cc1 | 49.3 |
| O=c1[nH]c(=S)[nH]c(O)c1C=Nc1cc(Cl)ccc1O | 3.2 |
| C=CCc1cccc2cc(C(=O)Nc3ccc(CC)cc3)c(=O)oc12 | 8.6 |
| COc1cccc(/C=C2/N=C(c3ccc(NC(C)=O)cc3)OC2=O)c1 | 33.2 |
| Cc1ccc2nc(-c3ccc(NC(=O)c4ccc5c(c4)OCCO5)cc3)sc2c1 | 73.2 |
| CN(C)c1ccc(/C=N/NC(=O)CNC(=O)c2ccc(F)cc2)cc1 | 2.3 |
| Cc1cc(C)c(-c2nn(-c3ccccc3)cc2C=O)c(C)c1 | 10.9 |
| CCNC(=O)/C=C/c1cn(-c2ccccc2)nc1-c1ccccc1 | 9.4 |
| COCCc1nnc(NC(=O)Cc2ccccc2)s1 | 1.2 |
| Cc1cccc(NC(=O)/C(C#N)=C\c2ccc(Sc3ccccc3)o2)c1C | 74.9 |
| CCOc1ccc(-n2c(O)c(C=C3C=CC=N3)c(=O)[nH]c2=O)cc1 | 13.1 |
| Cc1ccc(/C=C2\SC(=S)N(c3ccc(C)c(C)c3)C2=O)o1 | 14.9 |
| O=C1NC(=Nc2ccc(Cl)cc2)SC1Cc1cccc([N+](=O)[O-])c1 (stereo not given) | -4.7 |
| O=c1c2ccccc2nc(/C=C/c2c[nH]c3ccccc23)n1-c1cccc([N+](=O)[O-])c1 | -2.2 |
| Cc1ccsc1/C=C(\C#N)c1nc(-c2ccc3c(c2)OCO3)cs1 | -27 |
| CCc1ccc2oc(-c3cccc(NC(=O)c4ccc5c(c4)OCCO5)c3)nc2c1 | 0.9 |
| CCOC(=O)c1c(NC(=O)c2ccc(Cl)cc2Cl)sc(C(N)=O)c1C | 88.7 |
| CS(=O)(=O)N(Cc1ccc(C(=O)Nc2ccc(CC#N)cc2)cc1)c1ccccc1 | -7 |
| O=C(/C=C\Nc1ccc2c(c1)OCO2)c1ccc2c(c1)OCO2 | 104 |
| COc1ccc(CSc2nc3ccccc3n2C)cc1F | -9.9 |
| OC(CNCc1ccccc1)(c1ccccc1)c1ccc(Cl)cc1 (stereo not given) | -9.4 |

| SMILES | displacement [%] |
| --- | --- |
| NC(=S)N/N=C/c1cccn1-c1ccc([N+](=O)[O-])cc1 | -1 |
| Cc1cc(/C=C2\C(=O)NC(=O)N(c3ccc4c(c3)OCO4)C2=O)c(C)n1-c1cccnc1 | 136 |
| COc1cc(/C=C2/C(=O)NC(=O)N(c3ccccc3C)C2=O)ccc1OCCOc1ccccc1 | 69.3 |
| Cc1c(NC(=O)CSc2nnc(-c3cccc(F)c3)n2-c2ccccc2)c(=O)n(-c2ccccc2)n1C | 13.4 |
| CCOc1ccc(C(=O)Nc2cccc3nsnc23)cc1Cl | 30.9 |
| CCc1ccc(-n2c(C)cc(/C=C3/NC(=O)NC3=O)c2C)cc1 | -6.3 |
| O=C(COc1ccc([N+](=O)[O-])cc1)NNC(=O)c1ccccc1Cl | 11.6 |
| Cc1oc2c(CN(CC(C)C)CC(C)C)c(O)ccc2c(=O)c1-c1nc2ccccc2s1 | 12.7 |
| O=C(/C=C/c1ccc(-c2ccc(Cl)cc2Cl)o1)c1ccco1 | 3.4 |
| CCCC(=O)Nc1ccc2nn(-c3ccc(F)cc3)nc2c1 | 0.6 |
| CCCOc1ccc(Cl)cc1/C=C(/C#N)c1nc2ccc(C)cc2[nH]1 | 15.5 |
| CCN(CC)CCCCCCOc1ccc(OC)cc1 | 10 |
| C=CCc1ccccc1OCCOc1ccc(/C=c2\sc3nc4ccccc4n3c2=O)cc1OCC | 100 |
| CC(C)c1ccc(/C=C2/SC(=O)N(c3ccccc3)C2=O)cc1 | 1.4 |
| CC1CC(C)CN(C(=O)c2ccc(Cl)cc2Cl)C1 (stereo not given) | -3.8 |
| Cc1cc2nc3s/c(=C/c4ccc5c(c4)OCO5)c(=O)n3c2cc1C | -11.4 |
| O=C1/C(=C/c2ccc(-c3ccccc3[N+](=O)[O-])o2)SC(=S)N1c1cccc(C(F)(F)F)c1 | -3 |
| O=[N+]([O-])c1ccc(-c2ccc(/C=N/n3cnnc3)o2)cc1 | 139 |
| N#C/C(=C/c1ccc(I)o1)c1ccc(Cl)cc1 | -24.1 |
| COc1cc(/C=C2\NC(=S)NC2=O)ccc1Oc1ccc([N+](=O)[O-])cn1 | 8.2 |
| COc1ccc(C2=C/C(=C/c3ccc(OC)cc3OC)C(=O)O2)cc1 | 144 |
| O=C(Nc1ccc(OC(F)(F)F)cc1)c1cccc([N+](=O)[O-])c1 | -1.6 |
| CCc1ccc(N2C(=O)NC(=O)/C(=C\c3ccc(OCC(=O)O)c(OC)c3)C2=O)cc1 | 9.9 |
| CCOC(=O)c1c(NC(=O)CC2Nc3ccccc3NC2=O)sc(C)c1C (stereo not given) | -9.5 |
| COc1ccc(C2CC(=O)C3=C(C2)Nc2ccccc2NC3c2ccc(NC(C)=O)cc2)cc1OC (stereo not given) | -4.9 |
| CCOC(=O)c1ccccc1NC(=O)CN(c1ccc(Br)cc1)S(C)(=O)=O | -5 |
| CCc1ccccc1NC(=O)c1c(NC(=O)c2ccccc2Cl)sc2c1CCC2 | 61.2 |

| SMILES | displacement [%] |
| --- | --- |
| Cc1ccc(/C=C/C(=O)N2CCN(c3ccccc3)CC2)o1 | 3.6 |
| COc1cc(C(=O)N2CCN(C)CC2)c([N+](=O)[O-])cc1OC | -0.1 |
| CC(C)OC(=O)c1ccc(NC(=O)c2cncc(Br)c2)cc1 | 12.3 |
| CSc1ccc(CN2CCN(C(=O)c3ccco3)CC2)cc1 | -13.1 |
| O=C(COc1ccccc1)Nc1ccc2nn(-c3ccc(Cl)cc3)nc2c1 | 6.3 |
| Cc1ccc(-c2nc3cc(Cl)cc(Cl)c3o2)cc1NC(=O)c1ccc2c(c1)OCCO2 | 6.6 |
| Cc1ccc(-c2nc3cc(Cl)ccc3o2)cc1NC(=O)c1ccc2c(c1)OCCO2 | 102 |
| Oc1ccccc1C=Nc1ccc2c(c1)ncn2CCn1cnc2cc(N=Cc3ccccc3O)ccc21 | 115 |
| O=S(=O)(c1ccc(C=Nc2ccc(Br)cc2)cc1)c1ccc(C=Nc2ccc(Br)cc2)cc1 | -8.7 |
| CC(=O)NC1=NC(=O)/C(=C\c2ccc(-c3ccc(Cl)c(C(=O)O)c3)o2)S1 | -115 |
| Cc1cc(C)c(C=C2C(=O)c3ccccc3C2=O)cc1C | -1.6 |
| O=C(/C=C/Nc1ccccc1F)c1ccc(Br)cc1 | 85.6 |
| COc1cc(OC)c(OC)cc1/C=N/NC(=O)CSc1nc2ccccc2[nH]1 | 0.1 |
| COc1ccc(/C=C2\SC(=S)N(Cc3ccco3)C2=O)cc1OC | 21.8 |
| COc1cccc(-c2csc(/C(C#N)=C/c3sccc3C)n2)c1 | -8.9 |
| C=CCOc1ccc(/C=c2/sc3n(c2=O)C(c2ccc(OC)c(OC)c2)C(C(=O)OC)=C(C)N=3)cc1 (stereo not given) | 106 |
| CCOP(=O)(OCC)C(OC(N)=O)c1ccc([N+](=O)[O-])cc1 (stereo not given) | -9.1 |
| COc1ccccc1N1C(=O)NC(=O)/C(=C/c2c(OC)ccc3ccccc23)C1=O | 1.1 |
| COc1ccc(N(Cc2ccc(C(=O)NC3CCCC3)cc2)S(=O)(=O)c2ccccc2)cc1 | -14.5 |
| O=C(Nc1nc(-c2ccc(F)cc2)cs1)c1ccc(S(=O)(=O)N2CCCCCC2)cc1 | 129 |
| COc1ccc(N2C(=O)NC(=O)/C(=C/c3ccc(-c4ccc(C(=O)O)cc4)o3)C2=O)cc1 | -10.9 |
| COC(=O)COc1ccc(/C=C2\C(=O)NC(=O)N(C)C2=O)cc1OC | -18.2 |
| O=c1[nH]c(=O)n(-c2ccccc2F)c(O)c1C=Nc1ccc(Cl)cc1 | -1.4 |
| COc1ccc(Cl)cc1N(CC(=O)NCC(C)C)S(=O)(=O)c1ccc(C)c([N+](=O)[O-])c1 | 16.7 |
| NC(=O)c1ccc(Sc2nc3ccccc3s2)c([N+](=O)[O-])c1 | 1.4 |
| S=C1NCCOCCOCCOCCNC(=S)N2CCOCCOCCN1CCOCC2 | 14.7 |
| COc1ccc(-c2nc(-c3cc(OC)c(OC)c(OC)c3)no2)cc1OC | -5.7 |

| SMILES | displacement [%] |
| --- | --- |
| C(=C(\c1ccccc1)c1nc2ccccc2[nH]1)/c1ccco1 | 2.2 |
| Cc1cccc(NC(=O)CN(c2cccc(Cl)c2)S(C)(=O)=O)c1 | 3.9 |
| CCOC(=O)c1c(C)oc2cc(Br)c(OCC(=O)OCc3ccccc3)cc12 | 10.8 |
| Nc1c(C(=O)c2ccc(Br)cc2)sc2nc(C(F)(F)F)c(C(=O)c3cccs3)cc12 | 51.1 |
| CCOc1ccc(N2C(=O)S/C(=C\c3ccc(C)cc3)C2=O)cc1 | -5.8 |
| O=C(Nc1ccc2nn(-c3ccc(F)cc3)nc2c1)c1ccc(-c2ccc([N+](=O)[O-])cc2)o1 | 8.2 |
| O=C(c1ccccc1)N1CC(=O)N2CCc3ccccc3C2C1 (stereo not given) | 1 |
| CC1CCN(C(=O)CN(c2cccc([N+](=O)[O-])c2)S(=O)(=O)c2ccccc2)CC1 | 3.3 |
| O=C(COc1ccc([N+](=O)[O-])cc1)Nc1ccccn1 | -10.4 |
| COc1cc(/C=C2\SC(=S)N(CC(C)C)C2=O)ccc1O | 91.5 |
| CCc1ccc(S(=O)(=O)Nc2ccccc2OC)cc1 | 13.8 |
| Cc1cc(/C=C2/SC(=O)NC2=O)c(C)n1-c1cccnc1 | 0.8 |
| CC(=O)c1ccc(N2CCN(C(=O)c3cccs3)CC2)c(F)c1 | -4.6 |
| COc1ccc(C2C(C(C)=O)=C(Nc3ccc(Br)cc3)CC(C)(O)C2C(C)=O)cc1 (stereo not given) | 90.9 |
| C=C(C)CSc1nc2sc3c(c2c(=O)n1CC(=C)C)CC(C)(C)OC3 | -10.4 |
| CCCCN1C(=O)/C(=C/C=C/c2ccccc2)SC1=S | -0.6 |
| Cc1ccc(N2NC(=O)/C(=C/C=C/c3ccccc3)C2=O)cc1C | 8.4 |
| COc1ccccc1C(=O)Nc1ccc2oc(-c3ccncc3)nc2c1 | 135 |
| CCOC(=O)C1=C(O)/C(=C/c2ccc(N(C)C)cc2)SC1=Nc1cccc(Cl)c1 | -53.7 |
| CC(=O)Nc1ccc(S(=O)(=O)Nc2cccc(C)c2C)cc1 | 12.9 |
| O=C(NN1C(=O)/C(=C/c2ccc(O)c(O)c2)SC1=S)c1ccccc1Br | 73 |
| C=CCN1C(=O)/C(=C\c2ccccc2)C(C(=O)OC)=C1C | -2.2 |
| O=C1OC(/C=C/c2ccccc2)=NC/1=C/c1ccccc1 | 13.6 |
| CCOC(=O)C1=C(C)N=c2s/c(=C\c3ccc(O)c(OC)c3)c(=O)n2C1c1ccc(C)cc1 (stereo not given) | 98.4 |
